Sampled rows, rich in hits. Any-hit rate of the full collection: about 2.4%.
POLK inh: DNA polymerase kappa (human) inhibition | hit rate 0.53% among 400,000 | purified Pol kappa, fluorescent DNA synthesis assay, 10 min | Q9UBT6 | AID 588579 | Potency, µM (series often up to 107 µM), for inactives: at the highest dose activity, negative = inhibition, hits mostly inhibitors; further: on the % scale 0 is the no-effect control and ±100 the full control effect
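Kinetic fluorescence screen: compound preincubated 15 min RT with 10 nM enzyme; 50 nM substrate (final) initiates; reads at 0/10 min.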
POLB inh: DNA polymerase beta (human) inhibition; Potency, µM (doses to about 114 µM), inactives show at the top dose activity change, negative = inhibition, hits mostly inhibitors; hit rate 1.3% among 340,000; Pol beta primer extension/strand displacement, fluorescence kinetic; further: on the % scale 0 is the no-effect control and ±100 the full control effect
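Curves were derived by four-parameter Hill fits of normalized qHTS data. The kinetic fluorescent primer-extension read was taken at 0 and 10 min after 50 nM substrate, following a 15 min room-temperature preincubation of 10 nM enzyme with compounds.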
Pol iota inh: inhibitors of human DNA polymerase iota; AID 588590; Q9UNA4; hit rate 1% among 390,000; Pol iota fluorescent replication assay, 10 min; Potency, µM (top dose mostly 115 µM), for inactives: at the highest dose activity, negative = inhibition, usual class: inhibitors
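Fluorescent replication assay read twice, at 0 min and 10 min after adding 50 nM (final) substrate. Enzyme (10 nM) and compounds were first incubated 15 min at room temperature; enzyme-free buffer wells were negative controls.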
WRN inhibitor: inhibitors of human WRN helicase. Q14191. WRN helicase unwinding, fluorescent forked duplex, kinetic. Potency, µM (series often up to 114 µM), for inactives: top-dose activity change, negative = inhibition, usual class: inhibitors. hit rate 0.46% among 360,000. AID 651768; further: on the % scale 0 is the no-effect control and ±100 the full control effect; nearly all actives have a fitted effect of over 55% in size
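Primary qHTS, 1536-well format. 20 nM WRN + compound, 15 min RT; start with 100 nM forked fluorophore/quencher duplex, 2 mM ATP (final); kinetic read ex 525/em 598 nm.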
Pol eta inh: DNA polymerase eta (human) inhibition; recombinant Pol eta, fluorescent DNA replication assay; AID 588591; Q9Y253; hit rate 1.2% among 390,000; Potency, µM (series often up to 114 µM), for the others: at the top dose activity change, negative = inhibition, usual class: inhibitors; further: on the % scale 0 is the no-effect control and ±100 the full control effect
Target sequence (Q9Y253 whole entry, looked up): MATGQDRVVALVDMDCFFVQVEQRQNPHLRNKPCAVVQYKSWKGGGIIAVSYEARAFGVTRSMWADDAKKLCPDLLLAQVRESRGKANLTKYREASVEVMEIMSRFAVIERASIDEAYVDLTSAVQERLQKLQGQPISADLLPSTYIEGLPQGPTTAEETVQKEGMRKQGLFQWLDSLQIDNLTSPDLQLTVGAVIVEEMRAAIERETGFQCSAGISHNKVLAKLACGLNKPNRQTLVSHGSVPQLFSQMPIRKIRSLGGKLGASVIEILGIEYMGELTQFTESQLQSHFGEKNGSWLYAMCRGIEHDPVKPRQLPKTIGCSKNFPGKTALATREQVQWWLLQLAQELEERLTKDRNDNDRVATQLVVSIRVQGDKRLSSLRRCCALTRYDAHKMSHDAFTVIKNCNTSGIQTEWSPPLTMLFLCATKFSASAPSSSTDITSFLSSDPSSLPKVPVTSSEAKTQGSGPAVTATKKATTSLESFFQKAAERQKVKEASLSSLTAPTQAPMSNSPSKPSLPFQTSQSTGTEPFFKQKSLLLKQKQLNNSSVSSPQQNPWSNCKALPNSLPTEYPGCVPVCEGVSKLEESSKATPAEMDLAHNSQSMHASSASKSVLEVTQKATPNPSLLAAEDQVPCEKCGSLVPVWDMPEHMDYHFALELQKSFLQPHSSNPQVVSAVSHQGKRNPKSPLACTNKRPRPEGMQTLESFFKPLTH
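Fluorescent replication assay: 50 nM final substrate added after a 15 min room-temperature compound preincubation with 10 nM enzyme. Signal taken at 0 min and again at 10 min.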
FEN1 inhibitor: blocks human flap endonuclease 1; Recombinant FEN1 flap cleavage, fluorescence, 15 min; Potency, µM (doses to about 114 µM), inactives show at the highest dose activity change, negative = inhibition, actives largely listed as inhibitors; hit rate 0.35% among 390,000; P39748; further: on the % scale 0 is the no-effect control and ±100 the full control effect; nearly all actives have a fitted effect of over 65% in size
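With each library titrated from low to high concentration, compounds met 10 nM FEN1 for 15 min at room temperature before 50 nM substrate was added; readings at 0 and 15 min fed four-parameter Hill curve fits.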
PGK validate: validation of Trypanosoma brucei phosphoglycerate kinase inhibitors; shares compounds with POLK inh; TbPGK coupled GAPDH assay, Kinase-Glo luminescence; Potency, µM (highest dose often 57.5 µM), without a hit: at the top dose activity change, negative = inhibition, usual class: inhibitors; hit rate 79% among 500; further: on the % scale 0 is the no-effect control and ±100 the full control effect; nearly all actives have a fitted effect of over 65% in size
Pol iota confirm: Confirm cherry-picked inhibitors of human polymerase iota. shares compounds with POLK inh. Pol iota primer extension, TAMRA/BHQ fluorescence. Potency, µM, actives largely listed as inhibitors. hit rate 77% among 1,500. AID 720496
Numbers without * were called inactive; [ ] = remark or other dose. The call rests on the fitted dose curve; in most records, active means well fitted curve in the direction sought with a large enough effect; inconclusive means small, poorly fitted or top-dose-only effect, or another doubt; inactive means no such curve, though single readings can be large; an effect the other way counts as inactive or inconclusive. Potency means the concentration at half of the fitted maximal effect.

For Cc1cccc(-n2nc(C)c3c(C(=O)O)cc(-c4cccs4)nc32)c1 the results were POLK inh -6.4%, POLB inh -11.2%, Pol iota inh 98.0%, WRN inhibitor -10.7%, Pol eta inh -9.1% and FEN1 inhibitor -11.7%.
`COc1ccc(CNC(=O)c2cc3cccc4c3n2CC(C)S4)cc1` (centres undefined) gave POLK inh -1.6%, POLB inh 3.2%, Pol iota inh 30.4%, Pol eta inh -20.5% and FEN1 inhibitor -2.1%.
`Cc1ccc(NC(=O)/C(C#N)=C/c2ccc(-c3ccc(Cl)c(C(=O)O)c3)o2)cc1C` gave POLK inh inconclusive, POLB inh -20.8%, Pol iota inh -22.7%, Pol eta inh -9.1% and FEN1 inhibitor -4.0%.
For O=C(CCc1ccc(S(=O)(=O)N2CCOCC2)cc1)N/N=C/c1ccc(O)c(O)c1O the results were POLK inh 8.91µM*, POLB inh 12.6µM*, Pol iota inh 2.82µM*, WRN inhibitor 79.4µM*, Pol eta inh inconclusive, FEN1 inhibitor inconclusive and Pol iota confirm inconclusive.
For O=C(O)CCCCN1C(=O)/C(=C\c2ccc(OCc3ccccc3)c(OCc3ccccc3)c2)SC1=S the results were POLK inh inconclusive, POLB inh 44.7µM*, Pol iota inh inconclusive, WRN inhibitor -8.5%[11.6 µM], Pol eta inh 20µM*, FEN1 inhibitor -0.5% and Pol iota confirm 42.3*.
Screening COc1ccc(OC)c(N/C=C/C(=O)c2ccccc2)c1 returned POLK inh -11.0%, POLB inh 20.7%, Pol iota inh -0.3%, WRN inhibitor -3.9%, Pol eta inh 0.5%, FEN1 inhibitor -18.0% and PGK validate 18.3µM*.
`Cc1ccc(N=C2NC(=O)S/C2=C\c2ccco2)cc1` gave POLK inh -45.7%, POLB inh 7.94µM*, Pol iota inh inconclusive, WRN inhibitor inconclusive, Pol eta inh -17.4%, FEN1 inhibitor -21.8% and Pol iota confirm 67*.
Cc1ccc(NC(=O)COC(=O)c2ccc(Br)o2)cc1S(=O)(=O)N1CCCCC1 was read as POLK inh 1.2%, Pol iota inh -19.5%, WRN inhibitor -5.5%, Pol eta inh -9.8% and FEN1 inhibitor -6.3%.
For Cc1ccc(N2C(=O)C3C(C2=O)N2CCCN2C3c2ccccc2)cc1C (centres undefined) the results were POLK inh -10.0%, POLB inh -8.0%, Pol iota inh 55.4%, WRN inhibitor 1.1%, Pol eta inh -22.2% and FEN1 inhibitor 3.6%.
For O=C(C[n+]1ccc(C(=O)N/N=C/c2ccc(Br)cc2)cc1)c1ccccc1 the results were POLK inh 1.0%, POLB inh -1.4%, Pol iota inh 16.1%, WRN inhibitor -0.7%, Pol eta inh inconclusive and FEN1 inhibitor -1.2%.
`C(=C\c1nc2ccccc2[nH]1)/c1ccccc1` gave POLK inh -19.9%, POLB inh 4.1%, Pol iota inh 6.3%, WRN inhibitor -19.1%, Pol eta inh -2.3%, FEN1 inhibitor -4.5% and PGK validate 16.3µM*.
For Cc1cc(C=C2C(=O)c3ccccc3C2=O)c(C)n1-c1ccccc1 the results were POLK inh -4.3%, POLB inh 20.5%, Pol iota inh -6.9%[58.9 µM], WRN inhibitor -13.4%, Pol eta inh -23.7% and FEN1 inhibitor -0.5%.
Screening O=C(OCCC12CC3CC(CC(C3)C1)C2)c1ccc(NCc2cc(O)ccc2O)cc1 returned POLK inh 79.4µM*, Pol iota inh 79.4µM*, WRN inhibitor inconclusive, Pol eta inh inconclusive, FEN1 inhibitor inconclusive and PGK validate 16.3µM*.
`N#Cc1c(-c2ccccc2)c(C#N)c2nc3ccccc3n2c1N` gave POLK inh -34.8%, POLB inh -8.3%, Pol iota inh 15.8µM*, WRN inhibitor -9.8%[11.6 µM], Pol eta inh -6.3%, FEN1 inhibitor -4.3% and Pol iota confirm inconclusive.
For CC1CN(C(=O)N2CCC(C(=O)NC3CCCCCC3)CC2)c2cc(Cl)ccc2O1 (centres undefined) the results were POLK inh -20.7%, POLB inh 1.1%, Pol iota inh -1.3%, Pol eta inh -9.9% and FEN1 inhibitor 4.3%.
Screening CCc1ccc(OCC(=O)c2c(O)c3ccccc3oc2=O)cc1 returned POLK inh -15.5%, POLB inh -3.6%, Pol iota inh inconclusive, WRN inhibitor 1.0%, Pol eta inh -2.3% and FEN1 inhibitor 13.1%.
Screening CCC(=O)NC(=S)Nc1ccc(-c2nc3ccccc3s2)cc1 returned POLK inh -8.4%, POLB inh -13.4%, Pol iota inh 2.3%, WRN inhibitor -2.3%, Pol eta inh 5.4% and FEN1 inhibitor -3.3%.
For CCNc1nc(C#N)nc(Nc2ccccc2)n1 the results were POLK inh -10.6%, Pol iota inh -9.1% and FEN1 inhibitor -17.8%.
`O=C(Cn1ncc2c3ccccc3n(Cc3ccc(Cl)cc3)c2c1=O)NCCCc1ccccc1` gave POLK inh -6.7%, POLB inh inconclusive, Pol iota inh 28.5%, Pol eta inh -17.5% and FEN1 inhibitor -7.0%.
`Cc1cc(=O)oc2cc(OCC(=O)N/N=C/c3ccccc3O)ccc12` gave POLK inh -8.0%, POLB inh 3.16µM*, Pol iota inh 29.4%, WRN inhibitor -1.4%, Pol eta inh 17.8µM*, FEN1 inhibitor -0.3% and Pol iota confirm inconclusive.
Cc1ccc(Cl)cc1NS(=O)(=O)c1ccc2oc(=O)c3ncn(C)c3c2c1 was read as POLK inh 4.1%, POLB inh 17.1%, Pol iota inh -2.2%, Pol eta inh -9.2% and FEN1 inhibitor -17.2%.
For O=C(/C=C/c1ccc(O)c(O)c1)OC1C(O)CC(OC(=O)/C=C/c2ccc(O)c(O)c2)(C(=O)O)CC1O (centres undefined) the results were POLK inh inconclusive, POLB inh 1.41µM*, Pol iota inh 5.01µM*, WRN inhibitor -2.7%, Pol eta inh inconclusive, FEN1 inhibitor -1.5% and Pol iota confirm 23.8*.

From PubChem
